Measurements as given in PubChem BioAssay (NCATS).
Results filed as inconclusive are left out. Unless noted, calls follow the shape of the dose curve; as a rule, active = well fitted curve in either direction with a large enough effect (not every such curve was filed as active); inconclusive = small, poorly fitted or top-dose-only effect, or another doubt; inactive = flat fitted curve, though single readings scatter.

Key:
[1] = AP1 Signaling Pathway (AID 357); conditions: ME-180 AP-1-bla reporter, EGF-induced, beta-lactamase ratio, 5 h; at 17.2 µM (top of the series) unless noted;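 also: ME-180 reporter cells stimulated with EGF at its EC50 level; % is scaled to controls: 0 for no effect and ±100 for the full control effect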
Method in brief: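 Beta-lactamase reporter under AP-1 response element, ME-180 background. Stimulus: EC50 EGF. Compound exposure 5 h, 37 °C. Detection: CCF4, 2.5 h RT, 460/530 nm. Values: AC50 from titration.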

[2] = Stat Signaling Pathway (AID 446); conditions: ME-180 (cervical carcinoma) SIE beta-lactamase reporter, IL-6 stimulated, 5 h; at 17.2 µM (top of the series) unless noted;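 also: ME-180 cervical cancer cells given 40 pM IL-6 alongside compound; SIE-controlled beta-lactamase reporter measured as 460/530 nm FRET emission ratio; % is scaled to controls: 0 for no effect and ±100 for the full control effect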
Method in brief: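 Normalization used AC90 stimulation (300 pM IL-6) and AC90 inhibition (125 nM pan-JAK inhibitor at 40 pM IL-6). The underlying signal is SIE-driven beta-lactamase in ME-180 cells after 5 h IL-6 exposure with compound.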

[3] = target: Glucocorticoid receptor (Homo sapiens) (UniProt P04150); assay: GR-GFP Redistribution (AID 450;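 active = compounds whose dose series gives a full or clear partial fitted curve of increased nuclear translocation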; also: potency is read from the fitted curve at half-maximal effect)
Chain of Glucocorticoid receptor (Homo sapiens) (P04150 whole entry, looked up): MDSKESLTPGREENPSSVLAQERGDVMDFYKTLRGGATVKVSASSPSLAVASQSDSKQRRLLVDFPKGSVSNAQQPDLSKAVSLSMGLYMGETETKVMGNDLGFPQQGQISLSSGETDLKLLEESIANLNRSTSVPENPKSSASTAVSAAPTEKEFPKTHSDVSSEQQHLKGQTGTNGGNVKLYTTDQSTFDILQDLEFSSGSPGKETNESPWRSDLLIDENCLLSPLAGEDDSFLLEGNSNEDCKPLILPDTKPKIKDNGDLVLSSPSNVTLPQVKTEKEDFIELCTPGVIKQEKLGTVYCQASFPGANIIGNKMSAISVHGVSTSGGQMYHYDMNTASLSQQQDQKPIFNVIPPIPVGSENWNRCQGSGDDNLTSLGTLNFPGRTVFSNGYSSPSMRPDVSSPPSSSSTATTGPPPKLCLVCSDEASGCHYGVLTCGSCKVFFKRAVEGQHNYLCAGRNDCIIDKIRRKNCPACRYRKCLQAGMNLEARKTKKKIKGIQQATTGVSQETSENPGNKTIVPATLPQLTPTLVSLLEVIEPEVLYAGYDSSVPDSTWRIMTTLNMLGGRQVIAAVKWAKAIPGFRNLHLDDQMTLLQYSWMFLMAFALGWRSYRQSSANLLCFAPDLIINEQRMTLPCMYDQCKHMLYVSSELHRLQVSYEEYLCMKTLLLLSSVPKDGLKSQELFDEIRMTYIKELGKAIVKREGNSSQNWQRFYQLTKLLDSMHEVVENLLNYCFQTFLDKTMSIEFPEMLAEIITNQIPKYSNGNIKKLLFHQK

COC(=O)CSC1=C(C#N)C(=O)NC2(CCCCC2)S1
inactive: activity change, negative = inhibition [1] 1.61% | activity, negative = inhibition [2] 3.53% | Potency [3] > 20.6 µM

CN(CCOC(=O)c1cccc(Br)c1)C(C)(C)C
inactive: activity change, negative = inhibition [1] 9.82% | activity, negative = inhibition [2] 7.11% | Potency [3] > 20.6 µM

CC1CCN(c2[nH]c(=S)c(C#N)c3c2CCCC3)CC1
inactive: activity change, negative = inhibition [1] 10.9% | activity, negative = inhibition [2] -15.1% | Potency [3] > 20.6 µM

CCCc1nc(NC2CCCCC2)c(C#N)c2c1COC(C)(C)C2
inactive: activity change, negative = inhibition [1] 16.4% | activity, negative = inhibition [2] 25.5% | Potency [3] > 20.6 µM

COc1ccc(Cn2c(=O)c3c(nc(NCCO)n3C)n(C)c2=O)cc1
inactive: activity change, negative = inhibition [1] 1.13% | activity, negative = inhibition [2] -24.4% | Potency [3] > 20.6 µM
